Inconclusive results are not listed. Where a structure was tested more than once in an assay, its records may differ in their call. The source made the active and inactive calls. The calls were made as follows: active = hit-call score of the fitted dose curve at least 0.9, where 1 is the maximum; inconclusive = response in the unintended direction; inactive = score below 0.9.
Test system: not listed separately
Experiment: ACEA_ER_AUC_viability: ACEA Biosciences xCELLigence Real-Time Cell Analysis on Estrogen Receptor Agonism for Viability (AID 2283782);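 also: continuous compound exposure with impedance area under curve over 80 h; hit means loss of impedance signal meaning reduced cell growth or viability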
Procedure, shortened: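 T47D cells preconditioned in phenol red-free RPMI with charcoal-stripped FBS, then dosed with 8-point 1:4 series from 100 uM (up to 0.5% DMSO). Impedance monitored up to ~80 h; area-under-curve loss versus DMSO taken as viability.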

| SMILES | outcome | AC50 |
| --- | --- | --- |
| CS(C)(=O)=O | inactive | – |
| CC(C)(C)c1ccc(OC2CCCCC2O)cc1 (stereo unspecified) | inactive | – |
| CCCCCCCCCCCCCCCC[N+](C)(C)Cc1ccccc1 | – | 3.4 µM (active) |
| CCN(CC)c1ccc2c(C)cc(=O)oc2c1 | – | 17.1 µM (active) |
| FC(F)(F)C(F)(F)C(F)(F)C(F)(F)C(F)(F)C(F)(F)C(F)(F)C(F)(F)CCS | inactive | – |
| CCCCC(CC)COP(=O)(O)OCC(CC)CCCC (stereo unspecified) | – | 79.2 µM (active) |
| OCC(F)(F)C(F)(F)C(F)(F)F | inactive | – |
| FC(F)(I)C(F)(F)C(F)(F)C(F)(F)I | – | 129 µM (active) |
| COC(OC(C)=O)c1ccccc1 (stereo unspecified) | inactive | – |
| O=C(O)C(F)(F)C(F)(F)C(F)F | inactive | – |
| FC(F)(F)C(F)(F)C(F)(F)CI | inactive | – |
| O=C(Cl)C(F)(F)C(F)(F)C(F)(F)C(F)(F)C(F)(F)C(F)(F)C(F)(F)C(F)(F)F | – | 127 µM (active) |
| Cc1cccc(N(C)C)c1 | – | 25.6 µM (active) |
| Cc1ccc(S(=O)(=O)OCC(F)(F)C(F)(F)C(F)(F)C(F)(F)C(F)(F)C(F)F)cc1 | – | 0.00308 µM (active) |
| C=C(C)C(=O)OCC(F)(F)C(F)(F)C(F)(F)C(F)(F)C(F)(F)C(F)(F)C(F)(F)F | inactive | – |
| CCCCCCOC(=O)c1ccccc1O | inactive | – |
| Nc1ccc([N+](=O)[O-])cc1O | inactive | – |

| SMILES | outcome | AC50 |
| --- | --- | --- |
| Nc1ccc(S(=O)(=O)Nc2nccs2)cc1 | inactive | 26 µM (active) |
| Nc1ccc(Oc2cccc(Oc3ccc(N)cc3)c2)cc1 | – | 64.2 µM (active) |
| O=S(=O)(O)c1ccc2ccccc2c1 | inactive | – |
| Oc1ccc(Nc2ccccc2)cc1 | – | 25.4 µM (active) |
| O=C(O)C(F)(F)C(F)(F)C(F)(F)C(F)(F)C(F)(F)C(F)(F)C(F)(F)C(F)(F)C(F)(F)C(F)(F)C(F)(F)C(F)(F)F | – | 19.3 µM (active) |
| CC(C)(C)C(=O)CC(=O)C(F)(F)C(F)(F)C(F)(F)F | inactive | – |
| FC(F)(F)C(F)(F)C(F)(F)C(F)(F)C(F)(F)C(F)(F)CCS | inactive | – |
| COC(=O)C1CCC(C(=O)OC)CC1 (stereo unspecified) | inactive | – |
| C=CC(F)(F)C(F)(F)C(F)(F)C(F)(F)C(F)(F)C(F)(F)C(F)(F)C(F)(F)C=C | inactive | – |
| [Co] | inactive | – |
| OCC(F)(F)C(F)(F)C(F)(F)C(F)F | inactive | – |
| C=C(C)C(=O)OCC(F)(F)C(F)(F)C(F)(F)F | inactive | – |
| O=C(O)C(F)(OC(F)(F)C(F)(OC(F)(F)C(F)(OC(F)(F)C(F)(F)C(F)(F)F)C(F)(F)F)C(F)(F)F)C(F)(F)F (stereo unspecified) | inactive | – |
| CCc1ccc(C(c2ccc(CC)cc2)C(Cl)Cl)cc1 | inactive | – |
| O[Si](c1ccccc1)(c1ccccc1)c1ccccc1 | – | 196 µM (active) |
| C=CC(=O)OCC(F)(F)C(F)(F)C(F)(F)C(F)(F)C(F)(F)C(F)(F)C(F)(F)F | inactive | – |

Target: AR (gene 367) (UniProt P10275)
Experiment: ACEA_AR_agonist_80hr: ACEA Biosciences xCELLigence Real-Time Cell Analysis on Androgen Receptor Agonism for Proliferation (AID 2283783);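 also: hits increase impedance growth signal above DMSO baseline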
Procedure, shortened: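 Proliferation of 22Rv1 prostate cancer cells tracked by electrical impedance, endpoint taken at 80 hours after dosing. Eight-point 1:4 dilutions from 100 uM maximum final, duplicate; testosterone and MG132 as positive controls, assay media as negative.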

Sequence of AR (gene 367) (P10275 whole entry, looked up): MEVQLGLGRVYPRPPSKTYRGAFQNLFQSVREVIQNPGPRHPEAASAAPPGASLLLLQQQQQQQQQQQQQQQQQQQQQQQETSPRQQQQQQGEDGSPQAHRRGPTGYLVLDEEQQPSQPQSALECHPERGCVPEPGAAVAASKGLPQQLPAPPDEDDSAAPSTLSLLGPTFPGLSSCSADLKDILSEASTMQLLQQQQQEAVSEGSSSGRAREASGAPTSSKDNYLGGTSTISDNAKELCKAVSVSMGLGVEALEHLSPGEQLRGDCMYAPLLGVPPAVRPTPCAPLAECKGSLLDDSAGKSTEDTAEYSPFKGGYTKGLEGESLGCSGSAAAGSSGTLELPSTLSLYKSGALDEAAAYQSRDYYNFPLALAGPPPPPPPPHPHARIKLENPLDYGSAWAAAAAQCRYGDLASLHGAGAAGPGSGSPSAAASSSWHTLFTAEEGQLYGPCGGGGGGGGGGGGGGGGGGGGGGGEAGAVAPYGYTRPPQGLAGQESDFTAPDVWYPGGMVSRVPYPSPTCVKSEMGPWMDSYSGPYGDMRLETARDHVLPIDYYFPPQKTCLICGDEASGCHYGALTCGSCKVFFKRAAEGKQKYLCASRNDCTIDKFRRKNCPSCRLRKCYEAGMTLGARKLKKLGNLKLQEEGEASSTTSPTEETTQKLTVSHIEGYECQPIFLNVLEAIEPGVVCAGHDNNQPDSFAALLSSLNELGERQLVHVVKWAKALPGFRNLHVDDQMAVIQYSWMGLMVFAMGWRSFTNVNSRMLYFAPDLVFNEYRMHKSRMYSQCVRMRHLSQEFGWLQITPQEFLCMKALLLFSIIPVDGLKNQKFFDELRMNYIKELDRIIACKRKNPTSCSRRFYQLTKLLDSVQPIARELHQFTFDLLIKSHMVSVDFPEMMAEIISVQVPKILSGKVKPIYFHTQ

| SMILES | outcome |
| --- | --- |
| CNC(=S)NC | inactive |
| CCCCCCC(C)OC(=O)CCCCC(=O)OC(C)CCCCCC (stereo unspecified) | inactive |
| CN(C)Cc1ccccc1O | inactive |

Target: AR (gene 367) (UniProt P10275)
Experiment: ACEA_AR_antagonist_80hr: ACEA Biosciences xCELLigence Real-Time Cell Analysis on Androgen Receptor Antagonism for Proliferation (AID 2283787);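 also: 22Rv1 human prostate cancer cells with growth followed by electrical impedance; hits lower the impedance growth signal relative to DMSO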
Procedure, shortened: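 22Rv1 cells in assay medium, growth tracked by electrical impedance; compounds eight-point 1:4 dilutions from 100 uM final, duplicate plates. Endpoint at 80 h; loss of signal versus DMSO.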

| SMILES | outcome |
| --- | --- |
| CNC(=S)NC | inactive |
| CCCCCCC(C)OC(=O)CCCCC(=O)OC(C)CCCCCC (stereo unspecified) | inactive |
| CCCCCCOC(=O)c1ccccc1O | inactive |
| CN(C)Cc1ccccc1O | inactive |

From PubChem BioAssay (EPA / NIEHS)
